From PubChem BioAssay (Tox21) come the findings set out here.

A short description of assay [1]: qHTS assay for small molecule agonists of the p53 signaling pathway (AID 651631; calls by dose curve; further: nearly all actives have a fitted effect of over 15% in size). The method, boiled down: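 HCT-116 cells carrying a beta-lactamase reporter under p53 response elements were dosed with compound for 16 h at 37 °C. LiveBLAzer B/G FRET substrate was then added for 2 h at room temperature, and fluorescence intensity was read to detect pathway agonism.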
(In qHTS, concentration-response curves come from the screen itself.)

The nature of assay [2]: qHTS assay for small molecules that induce genotoxicity in human embryonic kidney cells expressing luciferase-tagged ATAD5 (AID 651632). Further: nearly all actives have a fitted effect of over 15% in size. The method, boiled down: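 DMSO vehicle served as the control. HEK293T reporter cells, 16 hr at 37C, then 30 min Amplite at room temperature; ATAD5 induction is measured as luciferase activity.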
Assay [3] can be described thus: qHTS assay for small molecule agonists of the p53 signaling pathway - cell viability (AID 651633; calls by dose curve;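 further: p53RE-bla HCT reporter cells with a stable beta-lactamase p53 reporter; series mostly up to about 83 µM; nearly all actives have a fitted effect of over 30% in size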). An outline of the steps:
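Viability counter-read: CellTiter-Glo luminescence (30 min, room temperature) in the same p53RE-bla plates. These plates had been exposed to compounds for 16 h at 37 C.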

Assay [4] in a line: qHTS assay for small molecules that induce genotoxicity in human embryonic kidney cells expressing luciferase-tagged ATAD5 - cell viability (AID 651634; calls by dose curve; further: nearly all actives have a fitted effect of over 25% in size). The method, boiled down: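 Here HEK293T cells with the ATAD5 luciferase reporter are incubated with test compounds for 15.5 hr, and cytotoxicity is then gauged by measuring protease activity in live cells using fluorescence.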

Assay [5] can be described thus: qHTS assay for small molecule disruptors of the mitochondrial membrane potential - cell viability (AID 720634; calls by dose curve;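 further: human HepG2 liver cancer cells; series mostly up to about 83 µM; nearly all actives have a fitted effect of over 20% in size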). An outline of the steps: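 Viability of HepG2 cells is scored from ATP content by luminescence; cells are exposed to compound for 1 hr at 37 C and 5% CO2, then dosed with m-MPI dye before the CellTiter-Glo reagent.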
The nature of assay [6]: qHTS assay for small molecule disruptors of the mitochondrial membrane potential (AID 720635). Further: potency means the concentration at half of the fitted maximal effect. An outline of the steps:
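Mitochondrial membrane potential tracked with Mito-MPS dye, red aggregates (ex 540/em 590 nm) against green monomers (ex 490/em 535 nm). Compound treatment 1 hr at 37C, dye 30 min in HepG2.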

Assay [7] is described as follows: qHTS assay to test for compound auto fluorescence at 590 nm (red) in HepG2 cells (AID 720674). An outline of the steps: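 1 hr compound incubation on HepG2 cells, 37 C, 5% CO2; plate read ex 540 nm / em 590 nm; intensities reported as Rose Bengal sodium equivalents.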
The nature of assay [8]: qHTS assay to test for compound auto fluorescence at 535 nm (green) in HepG2 cells (AID 720675).
Assay [9] is described as follows: qHTS assay to test for compound auto fluorescence at 460 nm (blue) in HEK293 cells (AID 720678). The method, boiled down:
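Measured: blue fluorescence (Ex 405/Em 460 nm) of compound-treated HEK293 cells, incubated overnight at 37C with 5% CO2 and scaled to triamterene equivalents.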

Assay [10] can be described thus: qHTS assay to test for compound auto fluorescence at 590 nm (red) in HEK293 cells (AID 720679). An outline of the steps:
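Using HEK293 cells at 2,000 per well, the screen added 23 nL of each compound after cell attachment and incubated overnight (37C, 5% CO2). The plate reader then captured red-label fluorescence, Ex/Em 540/590nm.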

Molecules are shown by their SMILES. Records with an inconclusive call do not appear. Activity calls are given as the source filed them. Unless noted, the call rests on the fitted dose curve; in most records, active means well fitted curve in the direction sought with a large enough effect in the repeat runs; inconclusive means weak or mixed curves; inactive means no such curve, though single readings can be large; an effect the other way counts as inactive or inconclusive.

As to `CN1[C@@H]2CCC[C@H]1CC(NC(=O)c1nn(C)c3ccccc13)C2` (some centres undefined), the Potency result in [1], in assay [2], in assay [3], in assay [4], in assay [5] and in assay [6] was “inactive” throughout. Also, the Potency result in assay [7], in assay [8], in assay [9] and in assay [10] was “inactive” each time.

In the case of `C=C[C@]1(C)C[C@@H](OC(=O)CO)[C@]2(C)[C@H](C)CC[C@]3(CCC(=O)[C@H]32)[C@@H](C)[C@@H]1O`, the Potency entry in assay [1], in [2], in [3], in [4], in [5] and in assay [6] was “inactive” each time. For the same compound, the Potency entry in assay [7], in assay [8], in [9] and in assay [10] was “inactive” each time.

Turning to `CCCC(=O)O[C@]1(C(=O)COC(=O)CC)[C@@H](C)C[C@H]2[C@@H]3CCC4=CC(=O)C=C[C@]4(C)[C@@]3(F)[C@@H](O)C[C@@]21C`, the Potency result in [1], in assay [2], in assay [3], in [4], in assay [5] and in [7] was “inactive” each time. For the same compound, the Potency entry in assay [8], in [9] and in assay [10] was “inactive” each time. For the same compound, the Potency in assay [6] was 26.6 µM (active).

With `CCCCCCCCCCCCCCCCCC(=O)OCCO`, the Potency entry in assay [1], in assay [2], in assay [3], in [4], in [5] and in [6] was “inactive” throughout. Moreover, the Potency result in assay [7], in assay [8], in assay [9] and in assay [10] was “inactive” each time.

`CN[C@@H]1CCc2[nH]c3ccc(C(N)=O)cc3c2C1`: the Potency result in assay [1], in [2], in [3], in [4], in [5] and in [6] was “inactive” each time. In addition, the Potency result in [7], in [8], in assay [9] and in assay [10] was “inactive” throughout.

With `N[C@@H](C(=O)N[C@@H]1C(=O)N2C(C(=O)O)=C(Cl)CC[C@H]12)c1ccccc1`, the Potency result in [1], in assay [2], in [3], in assay [4], in assay [5] and in [6] was “inactive” throughout. For the same compound, the Potency result in assay [7], in [8], in assay [9] and in assay [10] was “inactive” in each case.

For `O=C(/C=C/c1cccc(F)c1)NC1CC1`, the Potency entry in assay [1], in assay [2], in assay [3], in assay [4], in assay [5] and in assay [6] was “inactive” in each case. Also, the Potency entry in assay [7], in [8], in assay [9] and in assay [10] was “inactive” throughout.

As for `Nc1ccn(C[C@@H](CO)OCP(=O)(O)O)c(=O)n1`, the Potency result in assay [1], in [2], in [3], in [4], in assay [5] and in assay [6] was “inactive” in each case. Besides, the Potency entry in [7], in [8], in assay [9] and in [10] was “inactive” throughout.

For `CC#CCC(C)[C@H](O)/C=C/[C@@H]1[C@H]2C/C(=C/CCCC(=O)O)C[C@H]2C[C@H]1O` (some centres undefined), the Potency entry in [1], in [2], in assay [3], in assay [4], in assay [5] and in assay [6] was “inactive” each time. Besides, the Potency entry in [7], in assay [8], in [9] and in [10] was “inactive” each time.

Take `COC(=O)[C@H]1[C@H]2C[C@@H]3c4[nH]c5cc(OC)ccc5c4CCN3C[C@H]2C[C@H](OC)[C@@H]1OC`: the Potency result in [1], in [2], in assay [3], in [4], in assay [5] and in [6] was “inactive” in each case. The Potency result in assay [7], in [8] and in [10] was “inactive” each time.

For the compound `C=C1CC2C3CCC4=CC(=O)C=C[C@]4(C)[C@@]3(F)[C@@H](O)C[C@]2(C)[C@@]1(O)C(=O)COC(C)=O` (some centres undefined), the Potency result in [1], in assay [2], in assay [3], in [4], in assay [5] and in assay [6] was “inactive” each time. The Potency entry in assay [7], in [8], in [9] and in assay [10] was “inactive” throughout.

Take `C=CCN1CCCC1CNC(=O)c1cc(S(N)(=O)=O)cc(OC)c1OC` (centres undefined): the Potency entry in [1], in [2], in assay [3], in assay [4], in assay [5] and in assay [6] was “inactive” each time. The Potency entry in [7], in assay [8], in assay [9] and in assay [10] was “inactive” in each case.

Consider `CCOC(=O)COc1ccc2c(C)c(CCN(CC)CC)c(=O)oc2c1`, for which the Potency result in [1], in assay [2], in [3], in assay [4], in assay [5] and in assay [6] was “inactive” each time. The Potency entry in assay [7], in assay [8], in assay [9] and in assay [10] was “inactive” in each case.

For the compound `O=C(O)[C@H](CC(=O)N1C[C@H]2CCCC[C@H]2C1)Cc1ccccc1`, the Potency result in assay [1], in assay [2], in assay [3], in [4], in assay [5] and in assay [6] was “inactive” each time. Also, the Potency result in [7], in assay [8], in assay [9] and in [10] was “inactive” each time.

For the compound `O=C1O[C@H]2[C@H](O)[C@@H]1OC(O)[C@H]2O` (some centres undefined), the Potency result in assay [1], in assay [2], in assay [3], in [4], in [5] and in assay [6] was “inactive” in each case. Further, the Potency result in assay [7], in assay [8], in assay [9] and in assay [10] was “inactive” throughout.

With `O=C(NCCNCC(O)COc1ccc(O)cc1)N1CCOCC1` (centres undefined), the Potency result in [1], in assay [2], in assay [3], in [4], in assay [5] and in [6] was “inactive” in each case. In addition, the Potency entry in assay [7], in assay [8], in [9] and in [10] was “inactive” each time.

As to `N[C@@H](C(=O)N[C@@H]1C(=O)N2C(C(=O)O)=C(CSc3cn[nH]n3)CS[C@H]12)c1ccc(O)cc1`, the Potency result in [1], in [2], in assay [3], in assay [4], in assay [5] and in [6] was “inactive” each time. Moreover, the Potency entry in assay [7], in [8], in assay [9] and in [10] was “inactive” in each case.

For `Cn1nnnc1SCC1=C(C(=O)O)N2C(=O)[C@@H](NC(=O)[C@H](OC=O)c3ccccc3)[C@H]2SC1`, the Potency result in assay [1], in [2], in assay [3], in [4], in assay [5] and in assay [6] was “inactive” throughout. Moreover, the Potency result in assay [7], in assay [8], in assay [9] and in assay [10] was “inactive” each time.
